Assay outcomes deposited in PubChem BioAssay by Johns Hopkins Ion Channel Center.
Compounds with a hit are over-represented: about 1.6% of the library has one in this group of screens.
KCNQ2 inh – rat KCNQ2 potassium channel inhibitors, primary screen, cell-based, CHO-K1, FluxOR thallium flux, B-score. Potassium voltage-gated channel subfamily KQT member 2 (Rattus norvegicus), O88943. B-score at 10 µM. 20 min; stronger effect = lower value. actives 1.1% (n = 310,000);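 active means fluorescence ratio B-score at most minus 3 library SDs, with starting brightness B-score within 2 library SDs, cut at about -5.5 in these data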
KCNQ2 enhance – potentiators of rat KCNQ2 potassium channel. CHO-K1 KCNQ2, FluxOR thallium flux fluorescence; stronger effect = higher value. actives 0.54% (n = 310,000). Potassium voltage-gated channel subfamily KQT member 2 (Rattus norvegicus), O88943. AID 2239, 2010. B-score at 10 µM;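 active means fluorescence ratio B-score at least 3 SD of library B-scores, with initial fluorescence B-score within 3 of them, cut at about 5.3 in these data; same plate scores as AID 2156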;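 further: B-score of peak minus minimum over baseline fluorescence ratio after K+ and Tl+ stimulus; positive B-score means potentiation of KCNQ2 with more thallium influx and brighter signal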
Kir21 conf inh – mouse Kir2.1 channel blockers, retest, confirmation, cell-based, FluxOR thallium flux, duplicate. Kir2.1-expressing cells, FluxOR thallium flux fluorescence; stronger effect = lower value. actives 41% (n = 2,300). Tl flux remaining, % of negative control (stronger effect = lower value), % at 10 µM. shares compounds with KCNQ2 enhance. AID 2032, 2009;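 active means Primary-screen hit whose thallium flux fell at least 3 control SD below untreated wells in both duplicates, with normal baseline fluorescence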;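 further: 0% = blank wells without stimulus and 100% = stimulated no-compound controls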
Target sequence (P35561 whole entry, looked up): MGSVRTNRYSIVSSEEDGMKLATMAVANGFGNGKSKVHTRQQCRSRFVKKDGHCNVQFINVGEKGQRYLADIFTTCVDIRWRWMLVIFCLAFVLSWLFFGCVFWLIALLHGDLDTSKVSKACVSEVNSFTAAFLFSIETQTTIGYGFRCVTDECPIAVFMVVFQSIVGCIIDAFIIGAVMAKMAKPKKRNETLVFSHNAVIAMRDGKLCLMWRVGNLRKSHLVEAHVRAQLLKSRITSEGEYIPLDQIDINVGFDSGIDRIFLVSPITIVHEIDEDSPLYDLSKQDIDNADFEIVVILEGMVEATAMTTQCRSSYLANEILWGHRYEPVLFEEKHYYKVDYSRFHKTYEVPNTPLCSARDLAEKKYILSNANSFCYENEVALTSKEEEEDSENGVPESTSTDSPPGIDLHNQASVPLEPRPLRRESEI
HEK293 Tl flux – parental HEK293 activity in Kir2.1 inhibitor counter-screen; shares compounds with KCNQ2 enhance; parental HEK293 cells, FluxOR thallium flux fluorescence; 0% = unstimulated blank wells; FluxOR signal as % of negative control (100 = no effect), % at 10 µM; actives 19% (n = 2,300);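 active means dye signal at least 3 control SD above or below untreated wells in both duplicates, raw fluorescence within 3, either direction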;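 further: percent is based on the flux ratio of peak minus minimum fluorescence over baseline F0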
CHO-K1 ctr – nonspecific thallium flux increase in parental CHO-K1, confirmation, counter-screen for KCNQ2 potentiator project, cell-based, FluxOR thallium flux, duplicate; shares compounds with KCNQ2 enhance; parental CHO-K1 cells, FluxOR thallium flux fluorescence; zero = vehicle mean+3SD, 100% = vehicle-minus-blank window; activity increase over 3SD of controls, % at 10 µM; actives 43% (n = 1,200);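 active means signal rise of at least 3 SD above the untreated control mean, in both duplicate wells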;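 further: counter screen of KCNQ2 potentiator hits so any rise reflects channel-independent effects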
KCNQ1 sel pot – human KCNQ1 channel potentiation off-target, confirmation, selectivity assay for KCNQ2 potentiator project, cell-based, CHO, FluxOR thallium flux | shares compounds with KCNQ2 enhance | actives 28% (n = 1,200) | AID 2283, 2010 | activation over 3SD threshold, % at 10 µM | CHO KCNQ1 stable, FluxOR thallium flux fluorescence; beyond 3SD, as % of vehicle-control signal;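 active means fluorescence ratio rise of at least 3 SD of vehicle wells above their mean, in both replicate wells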;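 further: 0% = vehicle mean plus 3 SD and 100% = vehicle minus unstimulated blank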
KCNQ2 pot confirm – rat KCNQ2 channel potentiators, confirmation, cell-based, CHO, FluxOR thallium flux, duplicate; CHO-KCNQ2 cells, FluxOR thallium flux fluorescence; potentiation, less the hit threshold, % at 10 µM; actives 68% (n = 1,200); shares compounds with KCNQ2 enhance;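 active means fluorescence ratio rising 3 SD or more over the vehicle control mean in both replicates, plus primary screen hit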;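 further: peak minus minimum thallium fluorescence divided by baseline after K/Tl stimulus; 0% = vehicle mean plus 3 SD and 100% = vehicle minus unstimulated blank difference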
Kir2-1 sel – mouse Kir2.1 channel activation off-target, confirmation, selectivity assay for KCNQ2 potentiator project, cell-based, HEK293, FluxOR thallium flux; HEK293 Kir2.1, FluxOR thallium flux fluorescence; activity over 3SD threshold, % at 10 µM; actives 2% (n = 1,200); shares compounds with KCNQ2 enhance;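 active means fluorescence ratio rise of at least 3 SD above the vehicle-control mean, seen in both replicates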;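 further: 0% = vehicle mean plus 3 SD and 100% = vehicle minus no-stimulus blank window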
KCNQ2 W236L pot – potentiators of retigabine-insensitive KCNQ2 W236L, mechanism study for KCNQ2 potentiator project, cell-based, rat KCNQ2 W236L, CHO, automated patch clamp. actives 10% (n = 940). shares compounds with KCNQ2 enhance. automated patch clamp current. current increase over 3SD of negative controls (%), stronger effect = higher value, % at 25 µM. AID 2558, 2010;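 active means current increase at least 3 SD of the untreated controls above them in both duplicate recordings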
An asterisk follows results filed as active; i = inactive; . = not tested or not shown.

SMILES | KCNQ2 inh | KCNQ2 enhance | Kir21 conf inh | HEK293 Tl flux | others
CCCOc1cccc(-c2cc(-c3n[nH]c(=S)n3CC)c3ccccc3n2)c1 | i | 26* | i | i | CHO-K1 ctr=115.1*;KCNQ1 sel pot=-19.5;KCNQ2 pot confirm=-20.0;Kir2-1 sel=-35.2
Cc1ccc(C(=O)Sc2cccccc2=O)cc1 | i | 11.2* | . | . | CHO-K1 ctr=-11.7;KCNQ1 sel pot=-20.7;KCNQ2 pot confirm=84.7*;Kir2-1 sel=-45.6;KCNQ2 W236L pot=i
Nc1nc(C2CC2)c(Sc2sc(N)nc2C2CC2)s1 | i | . | 74.0%* | i
CCS(=O)(=O)Nc1ccc(C2=NN(S(C)(=O)=O)C(c3cccs3)C2)cc1 (stereo unspecified) | i | 1.1 | . | .
O=C(Nc1sc2c(c1C(=O)O)CCCC2)c1cccc(Cl)c1 | i | 5.44* | i | i | CHO-K1 ctr=-14.8;KCNQ1 sel pot=-32.3;KCNQ2 pot confirm=4.9*;Kir2-1 sel=-34.0;KCNQ2 W236L pot=i
CSc1nc2ncc(C(=O)O)c(N)n2n1 | i | . | . | .
O=S(=O)(c1ccc(NC(=S)NCc2ccncc2)cc1)N1CCCCC1 | i | . | . | .
O=C1NC(=S)S/C1=C\c1coc2ccccc2c1=O | i | 1.74 | . | .
Cn1c(C(=O)NCCc2c[nH]c3ccccc23)cc2sccc21 | i | . | . | .
CN(C)CCC(=O)C(Cc1ccccc1)c1ccccc1 (stereo unspecified) | i | . | . | .
Cc1ccc(C(C)NC(=S)NC2CCCCC2)cc1C (stereo unspecified) | i | 24.9* | i | i | CHO-K1 ctr=-29.8;KCNQ1 sel pot=8.7*;KCNQ2 pot confirm=102.7*;Kir2-1 sel=-51.1;KCNQ2 W236L pot=i
C=CSc1sc(Cl)c(N2CCOCC2)c1[N+](=O)[O-] | i | . | . | .
O=S(=O)(Cc1ccccc1)Oc1ccccc1 | i | . | . | .
COc1ccc(CCNC(=O)C(C)n2nc(C)c3c(C)n(-c4ccc(C)cc4)nc3c2=O)c(OC)c1 (stereo unspecified) | i | . | . | .
Cc1cc(=O)c2cc3nc(-c4cccnc4)oc3c(Br)c2o1 | i | . | . | .
COc1ccc(NC(=O)c2cc3c(Cl)nc4ccccc4c3s2)c(OC)c1 | i | 0.8 | . | .
Cc1ccccc1NC(=O)COc1ccccc1C | i | . | . | .
O=C(CNCCc1ccccc1)N1CCc2ccccc2C1 | i | . | . | .
Cc1ccc(-n2nc3c(=O)n(CCCC(=O)NCc4ccccc4Cl)nc(C)c3c2C)cc1 | i | . | . | .
CC(C)(C)c1ccc(OCCC(=O)OCC(=O)Nc2ccc(N3CCOCC3)cc2)cc1 | i | 5.55* | i | i | CHO-K1 ctr=14.7*;KCNQ1 sel pot=-11.4;KCNQ2 pot confirm=-11.7;Kir2-1 sel=-37.5;KCNQ2 W236L pot=i
Cc1ccc(C)c(N2CCN(C(=O)Cn3cccc3)CC2)c1 | i | 1.18 | . | .
Cc1ccc(CNC(=O)C2CCN(S(=O)(=O)c3ccc4c(c3)CC(C)N4C(=O)C3CCC3)CC2)o1 (stereo unspecified) | i | 6.58* | i | i | CHO-K1 ctr=-11.2;KCNQ1 sel pot=-13.0;KCNQ2 pot confirm=-10.1;Kir2-1 sel=-36.9
CCN(CC)CCNc1nc(C(F)(F)F)nc2c1nnn2Cc1ccccc1 | i | 2.24 | . | .
Cn1ncc(Cl)c1C(=O)NC(=S)Nc1sc2c(c1C#N)CCCCC2 | i | 0.24 | . | .
